The results in this text go back to PubChem BioAssay.

The structures appear in SMILES notation. Values without a mark were called inactive. Cut-off read from the data, not from the text of the source, unless noted: active = inhibition above about 30%; inactive = the rest.

The first test can be described thus: yeast transport mutant growth inhibition pilot in 384-well plates, post-Golgi transport modulator project (AID 636; in the data active = inhibition above about 31%). The note with it: absorbance 615 nm, about 18 h, hits give high values.
For `CC(C)(C)OC(=O)N1CC=C2C(C#N)=C(N)C(C#N)(C#N)[C@H](c3cccnc3)[C@H]2C1`, the inhibition is -2.67%.
For the molecule `COc1cccc(N(C(=O)c2ccco2)C(C(=O)NC2CCCC2)c2ccc(N(C)C)cc2)c1` (stereo not drawn), the inhibition is -5.45%.
Turning to `CCOC(=O)C1(C(=O)OCC)C(c2ccccc2)CC(O)N1C(C)=O` (stereo not drawn), the inhibition was -6.18%.
Consider `Cc1cccc(NC(=O)c2cnc3sccn3c2=O)n1`, for which the inhibition is 0.13%.
Regarding `CCCn1c(SCC(=O)Nc2nnc(-c3ccccc3)s2)nnc1-c1ccccn1`, the inhibition was -2.7%.
Still for that read-out and setting: the value for `COc1ccc(-c2c3c(=O)n(C)c(=O)n(C)c3cn2-c2cccc(OC)c2)cc1` was 0.39%.
Regarding `CCOC(=O)C1CCN(Cc2ccc(C(=O)OC)cc2)CC1`, the inhibition was -4.08%.
Still for that read-out and setting: then `O=C1c2ccccc2C(Nc2ccc3c(c2)OCCO3)N1Cc1ccco1` (stereo not drawn), with 4.23%; and `COc1cc(/C=N/n2c(C)nnc2C)cc(OC)c1OC`, with -0.53%.
On the same count and under the same terms, then `Cc1cccc(N(C)C(=O)c2cc3cc4ccc(C)cc4nc3o2)c1`, with -4%; and `Cc1cc(NC(=O)CSc2nccn2-c2ccc(Cl)cc2)no1`, with -1.56%; and `Cc1ccc2[nH]c(=O)c(CN(CCCO)S(=O)(=O)c3c(C)ccc4nsnc34)cc2c1`, with -1.18%.
The same measure, in the same setting: the value for `Cc1ccc(S(=O)(=O)C2(C(=O)N3CCCCCC3)CC2)cc1` was -2.73%; that for `COc1cc(CN2CCSCC2)cc(OC)c1OC` was -0.65%; that for `CCOc1ccc(-c2nc(S(=O)(=O)c3ccccc3)c(NCc3cccnc3)o2)cc1` was 1.33%.
As for `CC(=O)Nc1ccc(NS(=O)(=O)c2ccc(Cl)c(C(=O)O)c2)cc1`, the inhibition is -4.61%.
On the same count and under the same terms, then `CC(=O)CCc1ccc(OCCCCn2cncn2)cc1`, with -4.94%; and `CCCC(=O)Nc1ccc(NC(=O)c2ccccc2OC)cn1`, with -1.17%; and `CCOC(=O)c1[nH]c(C)c(C(=O)Nc2ccccc2F)c1C`, with -4.47%.
The same measure, in the same setting: then `COc1ccccc1C(=O)N1CCN(CCc2ccccc2)CC1`, with 0%.
For `CCN1CCN(c2c(Cl)cccc2NC(=O)c2ccc3c(c2)OCCO3)CC1`, the inhibition is -5%.
Still for that read-out and setting: the value for `COc1ccccc1NS(=O)(=O)c1ccc(OC)c(OC)c1` was -6.62%; that for `CN(C(=O)c1ccc(S(=O)(=O)NC2CCCC2)cc1)C1CCCCC1` was -3.38%; that for `C/C(N)=C(/C#N)C(=O)COC(=O)c1cc(S(=O)(=O)N2CCCCC2)ccc1C` was 0.38%.
With `CC(=O)Nc1ccc(-c2cc3ccccc3o2)cc1`, the inhibition is -6.44%.
Still for that read-out and setting: the value for `CCN(CC)S(=O)(=O)c1ccc2oc(C(=O)O)c(C)c2c1` was -0.4%.
On the same count and under the same terms, the value for `CCn1c(=O)cc(SCC(=O)Nc2ccc3c(c2)OCO3)c2ccccc21` was -2.5%.
Take `CN(C(=O)c1ccncc1)C1CC(C)(C)N(O)C(C)(C)C1`: the inhibition is -7.11%.
Regarding `CCCC(=O)Nc1ccccc1NC(=O)CN(C)S(=O)(=O)c1ccc(C)cc1`, the inhibition was -4.8%.
On the same count and under the same terms, then `Cn1c(=O)cc(OCC(=O)NCCCN2CCN(Cc3ccccc3)CC2)c2ccccc21`, with -0.93%; and `CCNC(=O)C1CC(=O)N(Cc2ccc3c(c2)OCO3)C(=Nc2ccc(OCC)cc2)S1` (stereo not drawn), with -2.11%.
The same measure, in the same setting: then `Cc1cc(-c2ccccc2)nc2cc(C(N)=O)nn12`, with -2.63%.
Same read-out and setting: the value for `Cc1ccc(C)c(-n2c(Cc3cc(=O)[nH]c(=O)[nH]3)nnc2SCC(=O)NCc2ccco2)c1` was -6%; that for `Cn1c(C(=O)NCCC2=CCCCC2)cc2c(=O)n3ccccc3nc21` was 0.26%.
In the case of `O=C1CCC(c2ccccc2)N1C(=O)c1cccnc1` (stereo not drawn), the inhibition is -6.58%.
Same read-out and setting: then `Cc1ccc(-n2nnnc2SCC(=O)N2CCc3ccccc3C2)cc1`, with -2.5%; and `COC(=O)c1oc2ccc(OC)cc2c1N`, with -2.53%; and `O=C(C1CCC(CNS(=O)(=O)c2cccc3cccnc23)CC1)N1CCCC1` (stereo not drawn), with -1.07%.
Same read-out and setting: the value for `FC(F)(F)C(F)(F)C(F)(F)c1nnc2ccc(N3CCOCC3)nn12` was 4.21%.

Another test in a line: growth suppression of yeast trafficking mutant, preliminary HTS, modulators of trafficking downstream of Golgi apparatus project, 1536-format plate, OD 615 nm (AID 637). The note with it: yeast transport mutant growth, absorbance 615 nm, 18 h; hits give high values.
In the case of `CC(C)(C)OC(=O)N1CC=C2C(C#N)=C(N)C(C#N)(C#N)[C@H](c3cccnc3)[C@H]2C1`, the inhibition was 14%.
For `COc1cccc(N(C(=O)c2ccco2)C(C(=O)NC2CCCC2)c2ccc(N(C)C)cc2)c1` (stereo not drawn), the inhibition is -2.13%.
On the same count and under the same terms, then `CCOC(=O)C1(C(=O)OCC)C(c2ccccc2)CC(O)N1C(C)=O` (stereo not drawn), with 2.54%.
As for `Cc1cccc(NC(=O)c2cnc3sccn3c2=O)n1`, the inhibition was 2.83%.
On the same count and under the same terms, the value for `CCCn1c(SCC(=O)Nc2nnc(-c3ccccc3)s2)nnc1-c1ccccn1` was 25%; that for `COc1ccc(-c2c3c(=O)n(C)c(=O)n(C)c3cn2-c2cccc(OC)c2)cc1` was -6.03%; that for `CCOC(=O)C1CCN(Cc2ccc(C(=O)OC)cc2)CC1` was -1.8%.
As for `O=C1c2ccccc2C(Nc2ccc3c(c2)OCCO3)N1Cc1ccco1` (stereo not drawn), the inhibition was -1.5%.
Still for that read-out and setting: the value for `COc1cc(/C=N/n2c(C)nnc2C)cc(OC)c1OC` was 5.74%; that for `Cc1cccc(N(C)C(=O)c2cc3cc4ccc(C)cc4nc3o2)c1` was -4.26%.
The same measure, in the same setting: then `Cc1cc(NC(=O)CSc2nccn2-c2ccc(Cl)cc2)no1`, with -2.38%; and `Cc1ccc2[nH]c(=O)c(CN(CCCO)S(=O)(=O)c3c(C)ccc4nsnc34)cc2c1`, with -4.44%.
Turning to `Cc1ccc(S(=O)(=O)C2(C(=O)N3CCCCCC3)CC2)cc1`, the inhibition was -0.95%.
Regarding `COc1cc(CN2CCSCC2)cc(OC)c1OC`, the inhibition was -1.83%.
As to `CCOc1ccc(-c2nc(S(=O)(=O)c3ccccc3)c(NCc3cccnc3)o2)cc1`, the inhibition is -1.13%.
Still for that read-out and setting: then `CC(=O)Nc1ccc(NS(=O)(=O)c2ccc(Cl)c(C(=O)O)c2)cc1`, with -3.17%; and `CC(=O)CCc1ccc(OCCCCn2cncn2)cc1`, with 1.59%.
On to `CCCC(=O)Nc1ccc(NC(=O)c2ccccc2OC)cn1`, for which the inhibition was -4.43%.
Turning to `CCOC(=O)c1[nH]c(C)c(C(=O)Nc2ccccc2F)c1C`, the inhibition is 4.13%.
Turning to `COc1ccccc1C(=O)N1CCN(CCc2ccccc2)CC1`, the inhibition is -4.17%.
Still for that read-out and setting: then `CCN1CCN(c2c(Cl)cccc2NC(=O)c2ccc3c(c2)OCCO3)CC1`, with 3%.
Still for that read-out and setting: then `COc1ccccc1NS(=O)(=O)c1ccc(OC)c(OC)c1`, with 6.56%; and `CN(C(=O)c1ccc(S(=O)(=O)NC2CCCC2)cc1)C1CCCCC1`, with -7.54%.
The same measure, in the same setting: the value for `C/C(N)=C(/C#N)C(=O)COC(=O)c1cc(S(=O)(=O)N2CCCCC2)ccc1C` was -3.83%; that for `CC(=O)Nc1ccc(-c2cc3ccccc3o2)cc1` was -5.08%.
For the molecule `CCN(CC)S(=O)(=O)c1ccc2oc(C(=O)O)c(C)c2c1`, the inhibition is 4.43%.
Still for that read-out and setting: the value for `CCn1c(=O)cc(SCC(=O)Nc2ccc3c(c2)OCO3)c2ccccc21` was -10.5%.
`CN(C(=O)c1ccncc1)C1CC(C)(C)N(O)C(C)(C)C1`: the inhibition is -6.36%.
As for `CCCC(=O)Nc1ccccc1NC(=O)CN(C)S(=O)(=O)c1ccc(C)cc1`, the inhibition is -4.84%.
The same measure, in the same setting: then `Cn1c(=O)cc(OCC(=O)NCCCN2CCN(Cc3ccccc3)CC2)c2ccccc21`, with -7.87%; and `CCNC(=O)C1CC(=O)N(Cc2ccc3c(c2)OCO3)C(=Nc2ccc(OCC)cc2)S1` (stereo not drawn), with 6.89%; and `Cc1cc(-c2ccccc2)nc2cc(C(N)=O)nn12`, with 1.61%.
On the same count and under the same terms, then `Cc1ccc(C)c(-n2c(Cc3cc(=O)[nH]c(=O)[nH]3)nnc2SCC(=O)NCc2ccco2)c1`, with -5%; and `Cn1c(C(=O)NCCC2=CCCCC2)cc2c(=O)n3ccccc3nc21`, with -1.97%; and `O=C1CCC(c2ccccc2)N1C(=O)c1cccnc1` (stereo not drawn), with -4.29%.
For the molecule `Cc1ccc(-n2nnnc2SCC(=O)N2CCc3ccccc3C2)cc1`, the inhibition is 0.48%.
Still for that read-out and setting: then `COC(=O)c1oc2ccc(OC)cc2c1N`, with -4.84%; and `O=C(C1CCC(CNS(=O)(=O)c2cccc3cccnc23)CC1)N1CCCC1` (stereo not drawn), with -6.72%.
On the same count and under the same terms, the value for `FC(F)(F)C(F)(F)C(F)(F)c1nnc2ccc(N3CCOCC3)nn12` was 7.94%.
